High-throughput results (PubChem BioAssay)
Sampled rows, rich in hits. Any-hit rate of the full collection: about 8.1%.
MITF inhib: blocks MITF activity; TRPM1 promoter luciferase, luminescence, 24 h; inhibition, % (test concentration not listed); actives 0.28% (n = 37,000); in the data active means inhibition above about 85%; inconclusive means no clear call, values can overlap the other calls; inactive means below about 68%;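 further: human melanocyte line stably carrying TRPM1 promoter luciferase reporter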
Hedgehog inh: Sonic Hedgehog pathway inhibition; inhibition, % (test concentration not listed); Shh-LIGHT2 Gli-luciferase reporter, 30 h; actives 2.1% (n = 22,000); AID 2313;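 active means mean inhibition across valid replicates above about 65%, limit read from the data; inconclusive means mean under the limit, yet half or more replicates past it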;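 further: pathway switched on by Shh-conditioned medium diluted 1 in 25 in low serum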
NOMO-1 viab: STK33 inhibitor candidate reducing NOMO-1 cell viability | NOMO-1 AML viability, CellTiter-Glo luminescence, 72 h | inhibition, % (test concentration not listed) | actives 7.5% (n = 37,000) | AID 2330; in the data active means inhibition above about 80%; inconclusive means no clear call, values can overlap the other calls
An asterisk follows results filed as active; ? = inconclusive; . = no result given.

SMILES	MITF inhib	Hedgehog inh	NOMO-1 viab
CS(=O)(=O)N(CC(=O)Nc1cc(Cl)ccc1Cl)c1ccc2c(c1)OCCO2	12.6	.	13.6
CN(CCO)S(=O)(=O)c1cccc(C(=O)O)c1	10.2	.	-6.5
C[C@@H]1CN([C@H](C)CO)C(=O)Cc2cc(NC(=O)Nc3ccccc3)ccc2O[C@H]1CN(C)Cc1ccc(Oc2ccccc2)cc1	6.0	-3.3	72.0
COc1ccccc1-c1cc(-c2ccccc2)nc(SCC(=O)c2cc3ccccc3oc2=O)c1C#N	15.0	.	67.9
C=C1C(=O)OC2C3=C(C)C(=O)CC3C(C)CC(O)C12 (centres undefined)	-6.8	-35.9	56.6
C[C@H]1CN([C@@H](C)CO)C(=O)Cc2cc(NC(=O)CCCCCC(=O)Nc3ccccc3N)ccc2O[C@@H]1CN(C)C(=O)Nc1cccc2ccccc12	-13.7	.	15.6
COc1ccc(NC(=O)Nc2ccc3c(c2)CC(=O)N([C@H](C)CO)C[C@@H](C)[C@@H](CN(C)S(=O)(=O)c2ccc(C)cc2)O3)cc1	12.4	.	14.4
N=c1oc2ccc3ccccc3c2cc1C(=O)Nc1ccccc1	10.6	4.0	114.6*
CC(C)(C)c1ccc(C(=O)N2CCCC2)cc1	15.1	-34.4	8.7
CCn1c(SCC(=O)Nc2cccc(F)c2)nnc1-c1ccc(OC)cc1	41.0	.	26.3
Nc1nc(Cl)nc2c1ncn2C1C[C@@H](O)C(CO)O1 (some centres undefined)	49.3	71.8*	97.7*
C[C@@H]1CN([C@@H](C)CO)C(=O)c2cccc(NC(=O)Nc3ccc4c(c3)OCO4)c2O[C@@H]1CN(C)Cc1ccc2c(c1)OCO2	-19.5	-3.2	29.2
O=C(/C=C/c1ccc(O)c(O)c1)OCCc1ccccc1	-31.7	76.9*	141.5*
CN(C)/C=C/C(=O)c1ccc2c(c1)CCO2	-26.5	-54.5	109.6*
Cc1ccc(S(=O)(=O)Nc2ccc3c(c2)C(=O)N([C@H](C)CO)C[C@H](C)[C@H](CN(C)S(=O)(=O)c2ccccc2)OCCCC[C@@H](C)O3)cc1	26.4	30.0	91.3*
C#Cc1cccc(Nc2ncnc3cc(OC)c(OC)cc23)c1	71.4	27.7	96.1*
C[C@H]1CN([C@@H](C)CO)C(=O)c2cc(NC(=O)Cc3cn(C)c4ccccc34)ccc2O[C@H]1CN(C)C	3.2	-39.0	8.1
COc1ccc(NC(=O)C(=O)NCc2cccnc2)cc1	-9.4	.	2.2
C=C1C(=O)O[C@H]2C3=C(C)CCC[C@]3(C)C(=O)C[C@@H]12	78.3	76.1*	121.4*
CCN(CC(=O)Nc1cccc(OC)c1)S(=O)(=O)c1ccc(Cl)cc1	-0.2	.	-6.3
C[C@H](CO)N1C[C@H](C)[C@@H](CN(C)Cc2ccc(C(F)(F)F)cc2)Oc2ccc(NS(=O)(=O)c3ccc(Cl)cc3)cc2C1=O	30.8	12.6	67.9
CCOc1ccc(C2(CC(=O)Nc3ccccc3)C(=O)c3ccccc3C2=O)cc1OC	6.3	-28.4	1.5
C[C@H]1CN([C@@H](C)CO)C(=O)c2cccc(NS(=O)(=O)c3ccc(F)cc3)c2O[C@@H]1CN(C)Cc1ccc(C(=O)O)cc1	-5.1	-11.3	17.5
COc1ccccc1NC(=O)CSc1nnc(-c2ccc(Br)cc2)n1C	14.2	.	8.3
N#C/C(=C\c1ccc(O)c(O)c1)C(=O)NCCCc1ccccc1	2.5	86.1*	92.3*
SMILES	MITF inhib	Hedgehog inh	NOMO-1 viab
COc1c(O[C@@H]2O[C@H](CO)[C@@H](O)[C@H](O)[C@H]2O)cc2oc(-c3ccc(O)cc3)cc(=O)c2c1O	-71.3	-6.6	83.9*
CC1(C)NCCC12C(=O)N(Cc1ccccc1)c1ccccc12 (centres undefined)	12.0	35.2	120.4*
COc1cc(CCC(O)CC(=O)CCc2ccc(O)cc2)ccc1O (centres undefined)	.	12.1	.
C/C(=N\O)c1ccc2c(c1)CCO2	-52.0	-64.3	17.2
C=C1C(=O)O[C@@H]2[C@H]3C(=C)[C@@H](O[C@@H]4O[C@H](CO)[C@@H](OC(=O)/C=C/c5ccc(O)c(O)c5)[C@H](O)[C@H]4O)C[C@H]3C(=C)C[C@@H](O)[C@@H]12	.	-13.8	.
C[C@@H]1CN([C@H](C)CO)C(=O)c2cccc(NC(=O)Nc3ccccc3)c2O[C@@H]1CN(C)CC1CCCCC1	6.2	6.7	10.7
Cc1ccc(S(=O)(=O)Nc2ccc3c(c2)C(=O)N([C@@H](C)CO)C[C@@H](C)[C@H](CN(C)Cc2ccc(C(=O)Nc4ccccc4N)cc2)O3)cc1	2.0	.	17.0
C[C@H]1CN([C@@H](C)CO)C(=O)c2cc(NC(=O)CCCCCC(=O)Nc3ccccc3N)ccc2O[C@H]1CN(C)C(=O)Nc1ccc(F)cc1	-9.0	.	?
Cc1noc(C)c1S(=O)(=O)N(C)C[C@@H]1Oc2c(NC(=O)c3nc4ccccc4s3)cccc2C(=O)N([C@@H](C)CO)C[C@@H]1C	-28.2	-34.3	?
CC(C)NC(=O)Nc1cccc2c1O[C@H](CN(C)Cc1ccc(C(=O)Nc3ccccc3N)cc1)[C@H](C)CN([C@@H](C)CO)C2=O	17.1	.	139.4*
COc1cc(N)c(Cl)cc1C(=O)N[C@H]1CCN(CCCOc2ccc(F)cc2)C[C@H]1OC	-5.4	-3.7	11.6
O=C(O)CCCC(=O)Nc1cc(C(=O)O)ccc1Cl	-3.3	.	15.1
C[C@H](CO)N1C[C@H](C)[C@H](CN(C)Cc2ccc(C(F)(F)F)cc2)Oc2ccc(NS(=O)(=O)c3ccc(F)cc3)cc2C1=O	-9.5	-31.8	0.7
O=C(CCS(=O)(=O)c1ccc2ccccc2c1)Nc1ccccc1	8.4	.	-8.6
O=C(Nc1nc(-c2ccccc2)cs1)C12CC3CC(CC(C3)C1)C2	-19.6	-86.3	108.3*
O=C(O)c1cccc(COc2ccc(CO)cc2Br)c1	?	.	5.5
C[C@H](CO)N1C[C@H](C)[C@@H](CN(C)Cc2ccc(C(F)(F)F)cc2)Oc2ccc(NC(=O)Nc3ccc(F)cc3)cc2C1=O	55.7	29.3	119.4*
C[C@@H]1CN([C@@H](C)CO)C(=O)c2cc(NC(=O)Cc3cn(C)c4ccccc34)ccc2O[C@H]1CN(C)Cc1ccc(Cl)c(Cl)c1	40.7	.	96.6*
COc1ccc(S(=O)(=O)Nc2ccc3c(c2)CC(=O)N([C@@H](C)CO)C[C@H](C)[C@H](CN(C)S(=O)(=O)c2cn(C)cn2)O3)cc1	1.6	3.2	4.9
CCOC(=O)CSc1c(-c2cccs2)[nH]c2ccccc12	37.0	-15.0	139.4*
C[C@@H]1CN([C@H](C)CO)C(=O)c2cc(NS(=O)(=O)c3ccc(Cl)cc3)ccc2O[C@H]1CN(C)Cc1ccc(C(F)(F)F)cc1	-15.8	14.9	123.3*
CCOC(=O)c1c(CSc2nc(C)cc(C)n2)nc2c3ccccc3ccn12	-111.4	.	2.8
C[C@H](CO)N1C[C@H](C)[C@H](CN(C)Cc2ccc(C(=O)Nc3ccccc3N)cc2)Oc2ccc(NC(=O)C3CCCCC3)cc2CC1=O	14.9	.	140.7*
COc1ccc(CCNC(=O)c2cc(-c3cccnc3)nc3c(Cl)cccc23)cc1OC	14.6	.	3.9
Cc1ccc(NC(=O)Cn2cnc3sc(C(=O)OC(C)C)c(C)c3c2=O)cc1	-9.7	.	66.4
